Screens from PubChem BioAssay.
BAZ2B block = qHTS Assay for Inhibitors of BAZ2B. Potency, µM (titrated, usually from 114 µM), for inactives: at the highest dose activity change, negative = inhibition, most hits filed as inhibitors. AlphaScreen BAZ2B-H3K14Ac peptide displacement. Bromodomain adjacent to zinc finger domain protein 2B (Homo sapiens), Q9UIF8. 4.4% of 360,000 active; further: on the % scale 0 is the no-effect control and ±100 the full control effect; nearly all actives have a fitted effect of over 60% in size
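Protein-peptide AlphaScreen: BAZ2B 50 nM, b-H3K14Ac 50 nM, 1x PBS pH 7.4 + 0.01% Tween-20. Preincubation 30 min RT; cpd 30 min RT (top 110 uM); beads 20 min RT, light-protected.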
L3MBTL1 block = qHTS Assay for the Inhibitors of L3MBTL1; AID 485360, 2010; Lethal(3)malignant brain tumor-like protein 1 (Homo sapiens), Q9Y468; AlphaScreen L3MBTL1–H3K9me1 peptide binding; 0.66% of 230,000 active; Potency, µM (titrated, usually from 57.1 µM), for the others: top-dose activity, negative = inhibition, usual class: inhibitors; further: on the % scale 0 is the no-effect control and ±100 the full control effect; nearly all actives have a fitted effect of over 60% in size
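AlphaScreen proximity signal between nickel-chelate acceptor and streptavidin donor beads (final 10 ug/mL) reports binding of 50 nM L3MBTL1 to 75 nM biotin-H3 K9me1 peptide; complex incubated with compounds 30 min at room temperature; cefsulodin titration as control.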
HP1b binding inh = HTS for Inhibitors of HP1-beta Chromodomain Interactions with Methylated Histone Tails; Chromobox protein homolog 1 (Homo sapiens), P83916; AlphaScreen HP1-beta / biotin-H3K9me3 peptide binding; Potency, µM (series often up to 114 µM), without a hit: top-dose activity change, negative = inhibition, most hits filed as inhibitors; 0.56% of 390,000 active; AID 540317, 2011; further: nearly all actives have a fitted effect of over 70% in size
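AlphaScreen: HP1-beta (50 nM) preformed 30 min with biotin-H3(1-18)K9me3 peptide (50 nM) in PBS pH 7.4, 0.01% Tween-20. Compound added for 30 min at RT, then streptavidin donor/nickel chelate acceptor beads (10 ug/mL) for 30 min.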
G9a block = qHTS Assay for Inhibitors of Histone Lysine Methyltransferase G9a; G9a H3K9 monomethylation, AlphaScreen, 2 h; Potency, µM (highest dose often 102 µM), for the others: at the highest dose activity, negative = inhibition, hits mostly inhibitors; 8.8% of 350,000 active; further: on the % scale 0 is the no-effect control and ±100 the full control effect; nearly all actives have a fitted effect of over 75% in size
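G9a (20 nM) preincubated 15 min RT with compounds, then 500 nM biotinylated H3K9 peptide and 20 uM SAM added; 2 h RT reaction. Monomethyl-H3K9 product detected by AlphaScreen with anti-H3K9me1 antibody, streptavidin donor and anti-rabbit IgG acceptor beads.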
JMJD2A Tudor inh = qHTS Assay for Inhibitors of JMJD2A-Tudor Domain | AID 504339, 2011 | 4.4% of 390,000 active | AlphaScreen JMJD2A-Tudor / H3K4me3 peptide binding | Potency, µM (doses to about 114 µM), for the others: at the top dose activity change, negative = inhibition, actives largely listed as inhibitors; further: on the % scale 0 is the no-effect control and ±100 the full control effect; nearly all actives have a fitted effect of over 50% in size
Sfp PPTase inh = qHTS Assay for Inhibitors of Bacillus subtilis Sfp phosphopantetheinyl transferase (PPTase). 4'-phosphopantetheinyl transferase ffp (Bacillus subtilis), Q9F4F7. 3.5% of 310,000 active. Biochemical Sfp PPTase activity, qHTS. Potency, µM, for the others: largest response in the series, negative = inhibition, usual class: inhibitors;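 further: the enzyme is Sfp with the accession as filed and its product quenches rhodamine fluorescence; 0% = enzyme reaction without inhibitor and -100% = no enzyme wells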
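Fluorescence-quenching assay with 15 nM Sfp, 5 uM rhodamine-CoA and 12.5 uM BHQ-2-labelled ybbR peptide in pH 7.6 Hepes/MgCl2 buffer. Enzyme was pre-incubated with compound for 15 min at room temperature. Rate was taken from the 30-min fluorescence change (525/598 nm).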
Starred values were filed as active, the others as inactive; ? = inconclusive; · = no result shown; [ ] = another dose, or the depositor's remark. Shown are actives, neighbours in structure and some others; about 12% of the full set was active somewhere. The call rests on the fitted dose curve; in most records, active means well fitted curve in the direction sought with a large enough effect; inconclusive means small, poorly fitted or top-dose-only effect, or another doubt; inactive means no such curve, though single readings can be large; an effect the other way counts as inactive or inconclusive. Potency means the concentration at half of the fitted maximal effect.

SMILES	BAZ2B block	L3MBTL1 block	HP1b binding inh	G9a block	JMJD2A Tudor inh	Sfp PPTase inh
Cc1ccc(-c2cccc(NC(=O)C3C(C(=O)O)[C@@H]4C=C[C@H]3C4)c2)o1 (stereo partly drawn)	?	-1%	6%	16µM*	-25%	7.9µM*
CCOc1ccc(NC(=O)c2c(NC(=O)c3cccc(C)c3)sc3c2CCC3)cc1	10%	·	52%	-3%[59 µM]	-11%	·
Cc1ccc(C2/C(=C(/O)c3cnn(-c4ccccc4)c3C)C(=O)C(=O)N2CCN2CCOCC2)o1 (stereo not drawn)	79µM*	·	14%	?	?	50µM*
COc1ccc(C2Nc3ccccc3-c3nnc(SC)nc3O2)cc1C (stereo not drawn)	7%	·	22%	-10%[59 µM]	7%	·
CC1CCC2C(=O)N(c3ccc(NC4CCN(Cc5ccccc5)CC4)c([N+](=O)[O-])c3)C(=O)C2C1 (stereo not drawn)	35µM*	?	?	40µM*	32µM*	7%
Cc1ccc(NC(=O)Cn2c(=O)nc(-c3ccccc3F)c3cc(Cl)ccc32)c(Br)c1	-23%	·	39%	-14%[59 µM]	-2%	·
CCCc1c(C(=O)OCC)sc(N)c1C#N	?	57%	?	?	-9%	63µM*
CCc1cc(=O)[nH]c(-n2[nH]c(-c3ccccc3)cc2=O)n1	-1%	23%	30%	-4%	-10%	-10%
COc1ccc(S(=O)(=O)NCCc2sc(C)nc2C)cc1F	1%	·	30%[57 µM]	-33%[59 µM]	-2%	·
Cc1ccccc1-n1c(=O)cc(N2CCN(C(=O)c3ccco3)CC2)[nH]c1=O	8%	-23%	2%	?	-15%	79µM*
CCOc1ccc(N/N=C(/C#N)C(N)=O)cc1	-14%	-6%	16%	?	-30%	12%
COc1cc(C(=O)Oc2ccc(C(=S)N3CCOCC3)cc2)cc(OC)c1OC	0%	-2%	9%	·	3%	-16%
CCC(C)NCCOCCOc1ccc(Cl)cc1Br (stereo not drawn)	-22%	-10%	-19%	2.2µM*	2.5µM*	50µM*
COc1cccc(-c2cc(=O)c3cc(NC(=O)c4ccc(N(C)C)cc4)ccc3[nH]2)c1	79µM*	-2%	24%	32µM*	-13%	5%
Nc1nc(Nc2ccccc2)nc(N2CCOCC2)c1[N+](=O)[O-]	-33%	-9%	8%	-50%[59 µM]	?	-2%
CCNc1cc2c(cc1O)CCC1C2CCC2(C)C(O)CCC12 (stereo not drawn)	·	·	?	·	89µM*	·
CCN1CCN(c2ccc(S(=O)(=O)N3CCCCC3)cc2NC(=O)COc2ccccc2)CC1	?	-11%	-12%	50µM*	?	·
Cc1cc(C)nc(SCCC(=O)N(C)C)n1	-1%	·	39%	8.9µM*	?	50µM*
Cc1ccc(NC(=O)Cn2c(C)cc(C)c(C#N)c2=O)cc1F	3%	·	38%	18%[59 µM]	-1%	·
CCSC1=C(C#N)C(c2ccccc2OC)CC(=O)N1 (stereo not drawn)	-4%	-5%	30%	-3%[59 µM]	-10%	2%
O=C(O)c1ccccc1-c1nc2cc(Cl)ccc2c(=O)n1O	79µM*	-21%	4%	2%	-10%	18%
CC(/C=C/c1ccccc1)=N/NC(=O)c1cc([N+](=O)[O-])cc([N+](=O)[O-])c1	-26%	-2%	21%	19%[59 µM]	-17%	?
Oc1ccc(Cl)cc1C=NN1CCCCCC1	·	·	-18%	·	56µM*	·
